According to PubChem BioAssay AID1159580 (chemical genetic matrix, 2015):
Out of some 5,500 compounds screened, about 2,000 (36%) were called active. Inconclusive results (about 18%) are left out. Some of the results follow. Unmarked numbers belong to inactive results. Rule as the data show it: active = normalized growth mostly below about 0.91 (no sharp cut-off); inconclusive = no clear call, values can overlap the other calls; inactive = mostly above about 0.92.

Assay: chemical genetic growth profiling, strain panel (AID 1159580);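 also: tested at 20 µM; growth read once vehicle control cultures reached saturation at 30 °C; 1 = growth at the plate median or of vehicle wells; lower values mean less growth of the strain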
Details: S. cerevisiae deletion strains, growth OD

## CO/N=C1/CN(c2nc3c(cc2F)c(=O)c(C(=O)O)cn3C2CC2)CC1CN (centres undefined)
Locus YAL021C, strain ccr4, active compounds read low
  normalized growth: 1
Locus YAL026C, strain drs2, active compounds read low
  normalized growth: 1.02
Locus YAL030W, strain snc1, active compounds read low
  normalized growth: 0.992
Locus YBL061C, strain skt5, active compounds read low
  normalized growth: 0.99
Locus YBR009C, strain hhf1, active compounds read low
  normalized growth: 0.953
Locus YBR023C, strain chs3, active compounds read low
  normalized growth: 1.02
Locus YBR171W, strain sec66, active compounds read low
  normalized growth: 1.02
Locus YBR231C, strain swc5, active compounds read low
  normalized growth: 0.998
Locus YBR279W, strain paf1, active compounds read low
  normalized growth: 1.02
Locus YCL011C, strain gbp2, active compounds read low
  normalized growth: 1.01
Locus YCL016C, strain dcc1, active compounds read low
  normalized growth: 0.973
Locus YCL069W, strain vba3, active compounds read low
  normalized growth: 1.02
Locus YCR088W, strain abp1, active compounds read low
  normalized growth: 1.02
Locus YDL005C, strain med2, active compounds read low
  normalized growth: 1.04
Locus YDL040C, strain nat1, active compounds read low
  normalized growth: 1
Locus YDR001C, strain nth1, active compounds read low
  normalized growth: 1.02
Locus YDR069C, strain doa4, active compounds read low
  normalized growth: 0.979
Locus YDR137W, strain rgp1, active compounds read low
  normalized growth: 1.07
Locus YDR159W, strain sac3, active compounds read low
  normalized growth: 0.975
Locus YDR195W, strain ref2
  normalized growth: 0.979
Locus YDR297W, strain sur2, active compounds read low
  normalized growth: 1
Locus YDR334W, strain swr1, active compounds read low
  normalized growth: 1.02
Locus YDR335W, strain msn5, active compounds read low
  normalized growth: 1.01
Locus YDR392W, strain spt3, active compounds read low
  normalized growth: 0.937
Locus YEL003W, strain gim4, active compounds read low
  normalized growth: 1.03
Locus YEL037C, strain rad23, active compounds read low
  normalized growth: 1.02
Locus YEL061C, strain CIN8 (second series), active compounds read low
  normalized growth: 1.01
Locus YER015W, strain faa2, active compounds read low
  normalized growth: 1.01
Locus YER016W, strain bim1, active compounds read low
  normalized growth: 1.04
Locus YER111C, strain swi4, active compounds read low
  normalized growth: 1.03
Locus YER155C, strain BEM2 (second series), active compounds read low
  normalized growth: 0.977
Locus YFR010W, strain ubp6, active compounds read low
  normalized growth: 0.982
Locus YGL167C, strain pmr1, active compounds read low
  normalized growth: 1.01
Locus YGL173C, strain kem1, active compounds read low
  normalized growth: 0.987
Locus YGL227W, strain vid30, active compounds read low
  normalized growth: 1.01
Locus YGL240W, strain doc1, active compounds read low
  normalized growth: 0.967
Locus YGL253W, strain hxk2, active compounds read low
  normalized growth: 1.02
Locus YHR013C, strain ard1, active compounds read low
  normalized growth: 1.02
Locus YHR027C, strain rpn1, active compounds read low
  normalized growth: 1
Locus YHR030C, strain SLT2, active compounds read low
  normalized growth: 0.983
Locus YHR079C, strain IRE1, active compounds read low
  normalized growth: 0.949
Locus YHR142W, strain chs7, active compounds read low
  normalized growth: 1.02
Locus YJL092W, strain hpr5, active compounds read low
  normalized growth: 0.973
Locus YJL095W, strain BCK1 (second series), active compounds read low
  normalized growth: 0.992
Locus YJL095W, strain BCK1, active compounds read low
  normalized growth: 0.98
Locus YJL115W, strain asf1, active compounds read low
  normalized growth: 0.956
Locus YJL129C, strain trk1, active compounds read low
  normalized growth: 0.997
Locus YJL154C, strain vps35, active compounds read low
  normalized growth: 1.02
Locus YJL164C, strain tpk1, active compounds read low
  normalized growth: 0.985
Locus YJL166W, strain qcr8, active compounds read low
  normalized growth: 0.998
Locus YJL187C, strain SWE1, active compounds read low
  normalized growth: 0.998
Locus YJR066W, strain TOR1, active compounds read low
  normalized growth: 0.949
Locus YKL160W, strain elf1, active compounds read low
  normalized growth: 1.02
Locus YKR026C, strain gcn3, active compounds read low
  normalized growth: 1.01
Locus YKR091W, strain srl3, active compounds read low
  normalized growth: 1.01
Locus YLL001W, strain dnm1, active compounds read low
  normalized growth: 0.98
Locus YLL026W, active compounds read low
  normalized growth: 1.01
Locus YLL041C, strain sdh2, active compounds read low
  normalized growth: 1.02
Locus YLR027C, strain aat2, active compounds read low
  normalized growth: 1.01
Locus YLR113W, strain HOG1, active compounds read low
  normalized growth: 0.999
Locus YLR221C, strain rsa3, active compounds read low
  normalized growth: 0.98
Locus YLR258W, strain gsy2, active compounds read low
  normalized growth: 1.02
Locus YLR262C, strain YPT6 (second series), active compounds read low
  normalized growth: 0.978
Locus YLR320W, strain mms22, active compounds read low
  normalized growth: 0.707 (active)
Locus YLR342W, strain FKS1, active compounds read low
  normalized growth: 0.958
Locus YLR357W, strain rsc2, active compounds read low
  normalized growth: 0.981
Locus YLR370C, strain arc18, active compounds read low
  normalized growth: 1.02
Locus YLR384C, strain iki3, active compounds read low
  normalized growth: 1.01
Locus YML120C, strain ndi1, active compounds read low
  normalized growth: 0.998
Locus YMR058W, strain fet3, active compounds read low
  normalized growth: 0.816 (active)
Locus YMR125W, strain sto1, active compounds read low
  normalized growth: 1.02
Locus YMR129W, active compounds read low
  normalized growth: 1.01
Locus YMR205C, strain PFK2, active compounds read low
  normalized growth: 1.01
Locus YMR231W, strain pep5, active compounds read low
  normalized growth: 1.01
Locus YNL071W, strain lat1, active compounds read low
  normalized growth: 1.02
Locus YNL183C, strain NPR1, active compounds read low
  normalized growth: 0.903
Locus YNL209W, strain ssb2, active compounds read low
  normalized growth: 1.01
Locus YNL248C, strain rpa49, active compounds read low
  normalized growth: 1.02
Locus YNL322C, strain KRE1 (second series), active compounds read low
  normalized growth: 1.03
Locus YNR049C, strain mso1, active compounds read low
  normalized growth: 1.01
Locus YOR001W, strain rrp6, active compounds read low
  normalized growth: 1.01
Locus YOR070C, strain gyp1, active compounds read low
  normalized growth: 1
Locus YOR080W, strain dia2, active compounds read low
  normalized growth: 0.974
Locus YOR083W, strain WHI5, active compounds read low
  normalized growth: 0.987
Locus YOR106W, strain vam3, active compounds read low
  normalized growth: 0.993
Locus YOR231W, strain MKK1, active compounds read low
  normalized growth: 0.989
Locus YOR265W, strain rbl2, active compounds read low
  normalized growth: 1.01
Locus YOR270C, strain vph1, active compounds read low
  normalized growth: 1.03
Locus YOR290C, strain snf2, active compounds read low
  normalized growth: 1.03
Locus YPL051W, strain arl3, active compounds read low
  normalized growth: 1
Locus YPL078C, strain atp4, active compounds read low
  normalized growth: 1.04
Locus YPL106C, strain sse1, active compounds read low
  normalized growth: 1.01
Locus YPL240C, strain hsp82, active compounds read low
  normalized growth: 1.02
Locus YPL256C, strain CLN2, active compounds read low
  normalized growth: 1
